This is a sample that favours compounds with a hit; in the whole collection about 9.9% have one here.
IL1B secr inh = blocks inflammasome-driven IL-1 beta release; AID 743279; activity change, % at 57.5 µM; 360,000 tested, 4.7% active; THP-1 LPS/ATP IL-1B secretion, AlphaLISA, 16 h; active compounds read low; in the data active means activity change below about -50%; inconclusive means mostly about -30% to -49%; further: on the % scale 0 is the no-effect control and ±100 the full control effect
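Secreted IL-1B measured by AlphaLISA bead assay after 16 h compound exposure of THP-1 cells; compounds (final up to 57.5 uM) added 1 h before LPS (250 ng/mL) and ATP (1.25 mM) stimulation; lower signal means less secretion.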
SW480 rereplic = inducers of DNA re-replication in SW480 colon cancer cells. SW480 DNA re-replication, Hoechst DNA content imaging, 48 h. Potency, µM (series often up to 46.1 µM), for inactives: top-dose re-replication activation, hits mostly activators. 340,000 tested, 1.8% active; further: potency means the concentration at half of the fitted maximal effect; % of control where 0% means no effect; nearly all actives have a fitted effect of over 55% in size
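Quantitative HTS format with DMSO vehicle controls; 48 hr drug incubation at 37 C, then 40 min Hoechst staining and scanning imager measurement at 405 nm excitation.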
MCF10A rereplic = inducers of DNA re-replication in MCF 10A breast cells. AID 624296. MCF 10A DNA re-replication, Hoechst nuclear intensity, 48 h. 350,000 tested, 2.9% active. Potency, µM (top dose mostly 46.1 µM), inactives show top-dose activity, positive = re-replication, hits mostly activators; further: potency means the concentration at half of the fitted maximal effect; % of control where 0% means no effect; nearly all actives have a fitted effect of over 50% in size
KB-V1 MDR tox = KB-V1 MDR subline cytotoxicity; KB-V1 MDR cells viability, CellTiter-Glo, 72 h; Potency, µM (doses to about 46.1 µM), hits mostly cytotoxic; 400,000 tested, 3.4% active; AID 1347076; further: potency means the concentration at half of the fitted maximal effect; on the % scale 0 is the no-effect control and ±100 the full control effect; nearly all actives have a fitted effect of over 60% in size
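Cells of the MDR subline KB-V1 are plated, dosed with compound at multiple concentrations, and incubated 72 h at 37 degrees C; CellTiter-Glo is then added and luminescence read after 10 min.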
KB-3-1 cytotox = kills parental KB-3-1 adenocarcinoma cells; KB-3-1 viability, CellTiter-Glo ATP luminescence, 72 h; 400,000 tested, 1.4% active; Potency, µM (titrated, usually from 46.1 µM), most hits filed as cytotoxic; AID 1347075; further: potency means the concentration at half of the fitted maximal effect; on the % scale 0 is the no-effect control and ±100 the full control effect; nearly all actives have a fitted effect of over 60% in size
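72 h, 37 °C compound treatment of KB-3-1 parental cells; CellTiter-Glo added, 10 min, luminescence read. Data corrected against DMSO-only plates and normalized before curve fitting.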
Numbers without * were called inactive. Unless noted, the call rests on the fitted dose curve; in most records, active means well fitted curve in the direction sought with a large enough effect; inconclusive means small, poorly fitted or top-dose-only effect, or another doubt; inactive means no such curve, though single readings can be large; an effect the other way counts as inactive or inconclusive.

What do the screens show for `CCCC1=Nc2cc(C(=O)NCCCOC(C)C)ccc2Sc2ccccc21`?
IL1B secr inh: 41; SW480 rereplic: 5.8µM*; MCF10A rereplic: 2.6µM*; KB-V1 MDR tox: 7.3µM*; KB-3-1 cytotox: 4.6µM*

Results for COc1ccccc1N(CC(O)COc1ccc(C)cc1)S(=O)(=O)c1ccccc1 (stereo not drawn) ?
IL1B secr inh: -93*; SW480 rereplic: -1%; MCF10A rereplic: inconclusive; KB-V1 MDR tox: inconclusive; KB-3-1 cytotox: inactive

How did CN(C)S(=O)(=O)c1ccc2nc(NC(=O)c3cccnc3)sc2c1 do in these assays?
IL1B secr inh: -7; SW480 rereplic: -22%; MCF10A rereplic: 2%; KB-V1 MDR tox: inactive; KB-3-1 cytotox: inactive

Results for O=C(O)c1cccc2c1C(=O)c1cc([N+](=O)[O-])ccc1-2 ?
IL1B secr inh: 4; SW480 rereplic: -2%; MCF10A rereplic: inconclusive; KB-V1 MDR tox: inactive; KB-3-1 cytotox: inactive

How did Cc1cc(C(=O)N/N=C2\CC(=O)CC(C)(C)C2)c(C)n1-c1ccc(F)cc1 do in these assays?
IL1B secr inh: 17; SW480 rereplic: 3%; MCF10A rereplic: 8%; KB-V1 MDR tox: inconclusive; KB-3-1 cytotox: inactive

What do the screens show for `O=C(/C=C/c1cn(-c2ccccc2)nc1-c1ccc2c(c1)OCCO2)NCCO`?
IL1B secr inh: -10; SW480 rereplic: -5%; MCF10A rereplic: -2%; KB-V1 MDR tox: inactive; KB-3-1 cytotox: inactive

How did CN(C)S(=O)(=O)c1ccc(C(=O)NNc2nc(-c3ccccc3)c3cc(Br)ccc3n2)cc1 do in these assays?
IL1B secr inh: -60*; SW480 rereplic: 14%; MCF10A rereplic: 4%; KB-V1 MDR tox: inconclusive; KB-3-1 cytotox: inactive

How did O=C1C(O)=CC(=C(c2ccccc2)c2ccccc2)c2ccccc21 do in these assays?
IL1B secr inh: -92*; SW480 rereplic: inconclusive; MCF10A rereplic: inconclusive; KB-V1 MDR tox: inactive; KB-3-1 cytotox: inconclusive

How did Cc1sc2c(c1C)C(=O)NC(c1ccccc1F)N2 (stereo not drawn) do in these assays?
IL1B secr inh: 1; SW480 rereplic: 2%; MCF10A rereplic: 13%; KB-V1 MDR tox: inactive; KB-3-1 cytotox: inactive

Results for Cc1ccc2nc(C(=O)N3CCc4c([nH]c5ccccc45)C3c3ccccn3)cn2c1 (stereo not drawn) ?
IL1B secr inh: -59*; SW480 rereplic: 2%; MCF10A rereplic: 3%; KB-V1 MDR tox: inactive; KB-3-1 cytotox: inactive

What do the screens show for `COC(=O)c1cc(NC(=S)Nc2cc(Cl)cc(Cl)c2)cc(C(=O)OC)c1`?
IL1B secr inh: -81*; SW480 rereplic: 0%; MCF10A rereplic: inconclusive; KB-V1 MDR tox: inactive; KB-3-1 cytotox: inconclusive

How did COc1ccc(-c2cc(=O)c3cc(C)ccc3[nH]2)cc1 do in these assays?
IL1B secr inh: -1; SW480 rereplic: 5%; MCF10A rereplic: 4%; KB-V1 MDR tox: inactive; KB-3-1 cytotox: inactive

What do the screens show for `CC(C)(C)c1ccc(C(=O)N2[C@H](COCc3ccccc3)C=CS2(=O)=O)cc1`?
IL1B secr inh: inconclusive; KB-V1 MDR tox: inactive; KB-3-1 cytotox: inactive

What do the screens show for `Cc1c(C(=O)N2CCCCC2C)sc2ncnc(N3CCc4ccccc4C3)c12` (stereo not drawn)?
IL1B secr inh: -97*; SW480 rereplic: -2%; MCF10A rereplic: inconclusive; KB-V1 MDR tox: inconclusive; KB-3-1 cytotox: inactive

How did CCOc1ccccc1NC(=O)CN(C)S(=O)(=O)c1ccc(C(=O)N2CCOCC2)s1 do in these assays?
KB-V1 MDR tox: inconclusive; KB-3-1 cytotox: inactive

What do the screens show for `C#CC(CO)N(CCN(Cc1ccccc1)C(C#C)CO)Cc1ccccc1` (stereo not drawn)?
IL1B secr inh: -62*; SW480 rereplic: 16%; MCF10A rereplic: 23%; KB-V1 MDR tox: inconclusive; KB-3-1 cytotox: inactive

What do the screens show for `O=C(/C=C/c1ccc(N2CCC(c3ccccc3)=N2)cc1)c1ccccc1`?
IL1B secr inh: -94*; SW480 rereplic: inconclusive; MCF10A rereplic: 6.5µM*; KB-V1 MDR tox: inactive; KB-3-1 cytotox: inactive

Results for O=C(Nc1nc2ccccc2s1)C1c2ccccc2Oc2ccccc21 ?
IL1B secr inh: -5; SW480 rereplic: inconclusive; MCF10A rereplic: inconclusive; KB-V1 MDR tox: 18µM*; KB-3-1 cytotox: inactive
